# Reference: PubChem BioAssay AID1159580 (chemical genetic matrix, 2015)
# Hit rate of the full screen: of about 5,500 compounds, about 2,000 (36%) were called active. Roughly 18% stayed inconclusive and do not appear here. This is one part of the list. A number with no mark means an inactive call. No stated cut-off is given here; in the data, active means normalized growth mostly below about 0.91 (no sharp cut-off); inconclusive means no clear call, values can overlap the other calls; inactive means mostly above about 0.92.
# Experiment: chemical genetic growth profiling, strain panel (AID 1159580);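 further: tested at 20 µM; growth read once vehicle control cultures reached saturation at 30 °C; 1 = growth at the plate median or of vehicle wells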
# Details: growth OD
# [1] = S. cerevisiae deletion strains, locus YDL101C, strain DUN1, stronger effect = lower value
# [2] = S. cerevisiae deletion strains, locus YHR030C, strain SLT2, stronger effect = lower value
smiles,measurement,setting,value
O=[N+]([O-])c1ccc2oc(C(O)c3ccc(-c4ccccc4)cc3)cc2c1 (configuration not stated),normalized growth,"S. cerevisiae deletion strains, locus YAR019C, strain CDC15, stronger effect = lower value",0.989
same,normalized growth,"S. cerevisiae deletion strains, locus YBL105C, strain PKC1, stronger effect = lower value",0.976
same,normalized growth,"S. cerevisiae deletion strains, locus YBR135W, strain CKS1, stronger effect = lower value",0.978
same,normalized growth,"S. cerevisiae deletion strains, locus YBR136W, strain MEC1, stronger effect = lower value",0.975
same,normalized growth,"S. cerevisiae deletion strains, locus YBR160W, strain CDC28, stronger effect = lower value",0.985
same,normalized growth,"S. cerevisiae deletion strains, locus YDL017W, strain CDC7, stronger effect = lower value",0.979
same,normalized growth,"S. cerevisiae deletion strains, locus YDL028C, strain MPS1, stronger effect = lower value",0.987
same,normalized growth,[1],0.975
same,normalized growth,"S. cerevisiae deletion strains, locus YDL108W, strain KIN28, stronger effect = lower value",0.969
same,normalized growth,"S. cerevisiae deletion strains, locus YDL132W, strain cdc53, stronger effect = lower value",0.996
same,normalized growth,"S. cerevisiae deletion strains, locus YDL214C, strain PRR2, stronger effect = lower value",0.84
same,normalized growth,"S. cerevisiae deletion strains, locus YDR052C, strain DBF4, stronger effect = lower value",0.982
same,normalized growth,"S. cerevisiae deletion strains, locus YDR054C, strain cdc34, stronger effect = lower value",0.995
same,normalized growth,"S. cerevisiae deletion strains, locus YDR226W, strain ADK1, stronger effect = lower value",0.999
same,normalized growth,"S. cerevisiae deletion strains, locus YDR477W, strain SNF1, stronger effect = lower value",0.849
same,normalized growth,"S. cerevisiae deletion strains, locus YER123W, strain YCK3, stronger effect = lower value",0.805
same,normalized growth,"S. cerevisiae deletion strains, locus YER133W, strain GLC7, stronger effect = lower value",0.863
same,normalized growth,"S. cerevisiae deletion strains, locus YFL009W, strain cdc4, stronger effect = lower value",1
same,normalized growth,"S. cerevisiae deletion strains, locus YFL029C, strain CAK1, stronger effect = lower value",0.976
same,normalized growth,"S. cerevisiae deletion strains, locus YFR003C, strain YPI1, stronger effect = lower value",0.984
same,normalized growth,"S. cerevisiae deletion strains, locus YFR019W, strain FAB1, stronger effect = lower value",0.904
same,normalized growth,"S. cerevisiae deletion strains, locus YFR028C, strain CDC14, stronger effect = lower value",0.997
same,normalized growth,"S. cerevisiae deletion strains, locus YGR040W, strain KSS1, stronger effect = lower value",0.859
same,normalized growth,"S. cerevisiae deletion strains, locus YGR052W, strain FMP48, stronger effect = lower value",0.926
same,normalized growth,"S. cerevisiae deletion strains, locus YGR092W, strain DBF2, stronger effect = lower value",0.802
same,normalized growth,[2],0.786 (active)
same,normalized growth,"S. cerevisiae deletion strains, locus YHR079C, strain IRE1, stronger effect = lower value",0.896
same,normalized growth,"S. cerevisiae deletion strains, locus YHR082C, strain KSP1, stronger effect = lower value",0.86
same,normalized growth,"S. cerevisiae deletion strains, locus YHR205W, strain SCH9, stronger effect = lower value",0.967
same,normalized growth,"S. cerevisiae deletion strains, locus YIL147C, strain SLN1, stronger effect = lower value",0.968
same,normalized growth,"S. cerevisiae deletion strains, locus YJL095W, strain BCK1, stronger effect = lower value",0.905
same,normalized growth,"S. cerevisiae deletion strains, locus YJL128C, strain PBS2, stronger effect = lower value",1.05
same,normalized growth,"S. cerevisiae deletion strains, locus YJL157C, strain FAR1, stronger effect = lower value",0.822
same,normalized growth,"S. cerevisiae deletion strains, locus YJR016C, strain ILV3, stronger effect = lower value",0.977
same,normalized growth,"S. cerevisiae deletion strains, locus YJR066W, strain TOR1 (second series), stronger effect = lower value",0.751
same,normalized growth,"S. cerevisiae deletion strains, locus YJR066W, strain TOR1, stronger effect = lower value",0.829
same,normalized growth,"S. cerevisiae deletion strains, locus YKL048C, strain ELM1, stronger effect = lower value",0.979
same,normalized growth,"S. cerevisiae deletion strains, locus YKL067W, strain YNK1, stronger effect = lower value",0.872
same,normalized growth,"S. cerevisiae deletion strains, locus YKL101W, strain HSL1, stronger effect = lower value",0.982
same,normalized growth,"S. cerevisiae deletion strains, locus YKL193C, strain SDS22, stronger effect = lower value",0.98
same,normalized growth,"S. cerevisiae deletion strains, locus YKL203C, strain TOR2, stronger effect = lower value",0.924
same,normalized growth,"S. cerevisiae deletion strains, locus YLR113W, strain HOG1, stronger effect = lower value",0.882
same,normalized growth,"S. cerevisiae deletion strains, locus YLR133W, strain CKI1, stronger effect = lower value",0.877
same,normalized growth,"S. cerevisiae deletion strains, locus YLR403W, strain SFP1, stronger effect = lower value",0.902
same,normalized growth,"S. cerevisiae deletion strains, locus YML070W, strain DAK1, stronger effect = lower value",0.835
same,normalized growth,"S. cerevisiae deletion strains, locus YMR001C, strain CDC5, stronger effect = lower value",0.982
same,normalized growth,"S. cerevisiae deletion strains, locus YMR205C, strain PFK2 (second series), stronger effect = lower value",0.882
same,normalized growth,"S. cerevisiae deletion strains, locus YMR277W, strain FCP1, stronger effect = lower value",0.994
same,normalized growth,"S. cerevisiae deletion strains, locus YNL006W, strain LST8, stronger effect = lower value",0.987
same,normalized growth,"S. cerevisiae deletion strains, locus YNL020C, strain ARK1, stronger effect = lower value",0.854
same,normalized growth,"S. cerevisiae deletion strains, locus YNL161W, strain CBK1, stronger effect = lower value",0.984
same,normalized growth,"S. cerevisiae deletion strains, locus YNL183C, strain NPR1, stronger effect = lower value",0.919
same,normalized growth,"S. cerevisiae deletion strains, locus YNL207W, strain RIO2, stronger effect = lower value",0.979
same,normalized growth,"S. cerevisiae deletion strains, locus YNL222W, strain SSU72, stronger effect = lower value",0.976
same,normalized growth,"S. cerevisiae deletion strains, locus YNL307C, strain MCK1 (second series), stronger effect = lower value",0.936
same,normalized growth,"S. cerevisiae deletion strains, locus YOL078W, strain AVO1, stronger effect = lower value",0.993
same,normalized growth,"S. cerevisiae deletion strains, locus YOL136C, strain PFK27, stronger effect = lower value",0.849
same,normalized growth,"S. cerevisiae deletion strains, locus YOR061W, strain CKA2, stronger effect = lower value",0.75
same,normalized growth,"S. cerevisiae deletion strains, locus YOR119C, strain RIO1, stronger effect = lower value",0.904
same,normalized growth,"S. cerevisiae deletion strains, locus YOR231W, strain MKK1, stronger effect = lower value",0.892
same,normalized growth,"S. cerevisiae deletion strains, locus YOR329C, strain SCD5, stronger effect = lower value",0.985
same,normalized growth,"S. cerevisiae deletion strains, locus YPL031C, strain PHO85, stronger effect = lower value",0.848
same,normalized growth,"S. cerevisiae deletion strains, locus YPL153C, strain RAD53, stronger effect = lower value",0.821
same,normalized growth,"S. cerevisiae deletion strains, locus YPL204W, strain HRR25, stronger effect = lower value",0.88
same,normalized growth,"S. cerevisiae deletion strains, locus YPL209C, strain IPL1, stronger effect = lower value",0.977
same,normalized growth,"S. cerevisiae deletion strains, locus YPL256C, strain CLN2, stronger effect = lower value",0.96
same,normalized growth,"S. cerevisiae deletion strains, locus YPR025C, strain CCL1, stronger effect = lower value",0.985
same,normalized growth,"S. cerevisiae deletion strains, locus YPR106W, strain ISR1, stronger effect = lower value",1
same,normalized growth,"S. cerevisiae deletion strains, locus YPR111W, strain DBF20, stronger effect = lower value",1.03
same,normalized growth,"S. cerevisiae deletion strains, strain NNK1, stronger effect = lower value",0.997
same,normalized growth,"S. cerevisiae deletion strains, strain TSCII, stronger effect = lower value",0.987
O=C(c1ccc(-c2ccccc2)cc1)c1cc2cc([N+](=O)[O-])ccc2o1,normalized growth,"S. cerevisiae deletion strains, locus YAL013W, strain DEP1, stronger effect = lower value",1
same,normalized growth,"S. cerevisiae deletion strains, locus YBR229C, strain ROT2, stronger effect = lower value",0.993
same,normalized growth,[1],1.02
same,normalized growth,"S. cerevisiae deletion strains, locus YDR150W, strain NUM1, stronger effect = lower value",0.99
same,normalized growth,"S. cerevisiae deletion strains, locus YEL061C, strain CIN8, stronger effect = lower value",1.01
same,normalized growth,"S. cerevisiae deletion strains, locus YGR078C, strain PAC10, stronger effect = lower value",1.01
same,normalized growth,[2],1.01
same,normalized growth,"S. cerevisiae deletion strains, locus YHR087W, strain rtc3, stronger effect = lower value",1.01
same,normalized growth,"S. cerevisiae deletion strains, locus YJR043C, strain POL32, stronger effect = lower value",0.997
same,normalized growth,"S. cerevisiae deletion strains, locus YJR075W, strain HOC1, stronger effect = lower value",1.03
same,normalized growth,"S. cerevisiae deletion strains, locus YKL190W, strain CNB1, stronger effect = lower value",0.993
same,normalized growth,"S. cerevisiae deletion strains, locus YLR039C, strain RIC1, stronger effect = lower value",0.986
same,normalized growth,"S. cerevisiae deletion strains, locus YLR058C, strain SHM2 (second series), stronger effect = lower value",0.993
same,normalized growth,"S. cerevisiae deletion strains, locus YLR085C, strain ARP6, stronger effect = lower value",1
same,normalized growth,"S. cerevisiae deletion strains, locus YLR262C, strain YPT6, stronger effect = lower value",0.981
same,normalized growth,"S. cerevisiae deletion strains, locus YML094W, strain GIM5, stronger effect = lower value",1.07
same,normalized growth,"S. cerevisiae deletion strains, locus YMR219W, strain ESC1, stronger effect = lower value",1
same,normalized growth,"S. cerevisiae deletion strains, locus YMR263W, strain SAP30, stronger effect = lower value",1.04
same,normalized growth,"S. cerevisiae deletion strains, locus YNL153C, strain GIM3, stronger effect = lower value",1.01
same,normalized growth,"S. cerevisiae deletion strains, locus YNL298W, strain CLA4 (second series), stronger effect = lower value",0.996
same,normalized growth,"S. cerevisiae deletion strains, locus YNL322C, strain KRE1, stronger effect = lower value",1.01
same,normalized growth,"S. cerevisiae deletion strains, locus YNR030W, strain Alg12, stronger effect = lower value",1
same,normalized growth,"S. cerevisiae deletion strains, locus YPL055C, strain LGE1, stronger effect = lower value",1.01
same,normalized growth,"S. cerevisiae deletion strains, locus YPL241C, strain CIN2, stronger effect = lower value",1.07
same,normalized growth,"S. cerevisiae deletion strains, locus YPR135W, strain CTF4, stronger effect = lower value",1.12
same,normalized growth,"S. cerevisiae strains, strain wild type, stronger effect = lower value",0.987
